Assay results taken from PubChem BioAssay AID1159580 (chemical genetic matrix, 2015).
Where “and” joins values, the source holds several entries; their conditions need not be identical. Equal entries are not always repeated. The campaign covered roughly 5,500 compounds. About 2,000 (36%) were called active. Roughly 18% stayed inconclusive and do not appear here. Cut-off read from the data, not from the text of the source: active = normalized growth mostly below about 0.91 (no sharp cut-off); inconclusive = no clear call, values can overlap the other calls; inactive = mostly above about 0.92. Some of the results follow. Where a structure was tested more than once in an assay, its records may differ in their call.

Assay: chemical genetic growth profiling, strain panel (AID 1159580);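 note: tested at 20 µM; growth read once vehicle control cultures reached saturation at 30 °C; 1 = growth at the plate median or of vehicle wells; lower values mean less growth of the strain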
Conditions: growth OD

Measured: normalized growth

O=C(Nc1ccc([N+](=O)[O-])cc1Cl)c1cc(Cl)ccc1O
0.815 (active) and 0.99 (inactive): S. cerevisiae deletion strains, locus YJR075W, strain HOC1, stronger effect = lower value
0.924 (inactive) and 0.687 (active): S. cerevisiae deletion strains, locus YNL153C, strain GIM3, stronger effect = lower value
active: S. cerevisiae deletion strains, locus YKL009W, strain mrt4, stronger effect = lower value 1.2 [resistant] | S. cerevisiae deletion strains, locus YKL160W, strain elf1, stronger effect = lower value 0.773 | S. cerevisiae deletion strains, locus YKR001C, strain vps1, stronger effect = lower value 0.459 | S. cerevisiae deletion strains, locus YLR027C, strain aat2, stronger effect = lower value 0.92 | S. cerevisiae deletion strains, locus YLR039C, strain RIC1, stronger effect = lower value 0.289 | S. cerevisiae deletion strains, locus YLR221C, strain rsa3, stronger effect = lower value 0.906 | S. cerevisiae deletion strains, locus YLR262C, strain YPT6 (second series), stronger effect = lower value 0.241 | S. cerevisiae deletion strains, locus YLR262C, strain YPT6, stronger effect = lower value 0.193 | S. cerevisiae deletion strains, locus YLR320W, strain mms22, stronger effect = lower value 0.833 | S. cerevisiae deletion strains, locus YLR342W, strain FKS1 (second series), stronger effect = lower value 0.667 | S. cerevisiae deletion strains, locus YLR384C, strain iki3, stronger effect = lower value 1.09 [resistant] | S. cerevisiae deletion strains, locus YLR418C, strain cdc73, stronger effect = lower value 0.793 | S. cerevisiae deletion strains, locus YML124C, strain tub3, stronger effect = lower value 1.17 [resistant] | S. cerevisiae deletion strains, locus YMR078C, strain ctf18, stronger effect = lower value 1.17 [resistant] | S. cerevisiae deletion strains, locus YMR205C, strain PFK2, stronger effect = lower value 0.759 | S. cerevisiae deletion strains, locus YMR231W, strain pep5, stronger effect = lower value 0.901 | S. cerevisiae deletion strains, locus YNL071W, strain lat1, stronger effect = lower value 0.809 | S. cerevisiae deletion strains, locus YNL175C, strain NOP13, stronger effect = lower value 0.868 | S. cerevisiae deletion strains, locus YNL197C, strain WHI3, stronger effect = lower value 0.789 | S. cerevisiae deletion strains, locus YNL209W, strain ssb2, stronger effect = lower value 0.925 | S. cerevisiae deletion strains, locus YNL233W, strain BNI4, stronger effect = lower value 0.803 | S. cerevisiae deletion strains, locus YNR052C, strain pop2, stronger effect = lower value 1.12 [resistant] | S. cerevisiae deletion strains, locus YOL147C, strain pex11, stronger effect = lower value 1.19 [resistant] | S. cerevisiae deletion strains, locus YOR070C, strain gyp1, stronger effect = lower value 0.842 | S. cerevisiae deletion strains, locus YOR080W, strain dia2, stronger effect = lower value 0.904 | S. cerevisiae deletion strains, locus YOR083W, strain WHI5 (second series), stronger effect = lower value 0.751 | S. cerevisiae deletion strains, locus YOR083W, strain WHI5, stronger effect = lower value 0.88 | S. cerevisiae deletion strains, locus YOR106W, strain vam3, stronger effect = lower value 0.843 | S. cerevisiae deletion strains, locus YOR144C, strain elg1, stronger effect = lower value 1.19 [resistant] | S. cerevisiae deletion strains, locus YOR265W, strain rbl2, stronger effect = lower value 0.928 | S. cerevisiae deletion strains, locus YOR270C, strain vph1, stronger effect = lower value 0.666 | S. cerevisiae deletion strains, locus YPL051W, strain arl3, stronger effect = lower value 0.607 | S. cerevisiae deletion strains, locus YPL055C, strain LGE1, stronger effect = lower value 0.731 | S. cerevisiae deletion strains, locus YPL078C, strain atp4, stronger effect = lower value 0.866
0.393 (active) and 0.947 (inactive): S. cerevisiae deletion strains, locus YMR307W, strain GAS1, stronger effect = lower value
inactive: S. cerevisiae deletion strains, locus YKL068W, stronger effect = lower value 1 | S. cerevisiae deletion strains, locus YKL085W, strain MDH1 (second series), stronger effect = lower value 1.04 | S. cerevisiae deletion strains, locus YKL085W, strain MDH1, stronger effect = lower value 1.04 | S. cerevisiae deletion strains, locus YKR026C, strain gcn3, stronger effect = lower value 0.978 | S. cerevisiae deletion strains, locus YKR091W, strain srl3, stronger effect = lower value 0.938 | S. cerevisiae deletion strains, locus YLL001W, strain dnm1, stronger effect = lower value 0.971 | S. cerevisiae deletion strains, locus YLL026W, stronger effect = lower value 0.939 | S. cerevisiae deletion strains, locus YLL041C, strain sdh2, stronger effect = lower value 0.931 | S. cerevisiae deletion strains, locus YLR058C, strain SHM2, stronger effect = lower value 0.948 | S. cerevisiae deletion strains, locus YLR102C, strain apc9, stronger effect = lower value 1 | S. cerevisiae deletion strains, locus YLR113W, strain HOG1, stronger effect = lower value 1.01 | S. cerevisiae deletion strains, locus YLR258W, strain gsy2, stronger effect = lower value 0.977 | S. cerevisiae deletion strains, locus YLR268W, strain sec22, stronger effect = lower value 0.964 | S. cerevisiae deletion strains, locus YLR330W, strain CHS5, stronger effect = lower value 0.942 | S. cerevisiae deletion strains, locus YLR342W, strain FKS1, stronger effect = lower value 0.967 | S. cerevisiae deletion strains, locus YLR357W, strain rsc2, stronger effect = lower value 1.02 | S. cerevisiae deletion strains, locus YLR370C, strain arc18, stronger effect = lower value 0.949 | S. cerevisiae deletion strains, locus YLR371W, strain rom2, stronger effect = lower value 1 | S. cerevisiae deletion strains, locus YML016C, strain PPZ1, stronger effect = lower value 0.975 | S. cerevisiae deletion strains, locus YML120C, strain ndi1, stronger effect = lower value 0.975 | S. cerevisiae deletion strains, locus YMR058W, strain fet3, stronger effect = lower value 0.966 | S. cerevisiae deletion strains, locus YMR125W, strain sto1, stronger effect = lower value 0.999 | S. cerevisiae deletion strains, locus YMR129W, stronger effect = lower value 0.937 | S. cerevisiae deletion strains, locus YMR223W, strain ubp8, stronger effect = lower value 1.09 | S. cerevisiae deletion strains, locus YMR263W, strain SAP30, stronger effect = lower value 0.991 | S. cerevisiae deletion strains, locus YNL067W, strain RPL9B, stronger effect = lower value 0.925 | S. cerevisiae deletion strains, locus YNL183C, strain NPR1, stronger effect = lower value 0.933 | S. cerevisiae deletion strains, locus YNL224C, strain SQS1, stronger effect = lower value 0.972 | S. cerevisiae deletion strains, locus YNL248C, strain rpa49, stronger effect = lower value 0.969 | S. cerevisiae deletion strains, locus YNL250W, strain rad50, stronger effect = lower value 1.01 | S. cerevisiae deletion strains, locus YNL271C, strain bni1, stronger effect = lower value 0.999 | S. cerevisiae deletion strains, locus YNL298W, strain CLA4, stronger effect = lower value 1 | S. cerevisiae deletion strains, locus YNL307C, strain MCK1, stronger effect = lower value 0.986 | S. cerevisiae deletion strains, locus YNL322C, strain KRE1 (second series), stronger effect = lower value 1.06 | S. cerevisiae deletion strains, locus YNR049C, strain mso1, stronger effect = lower value 1 | S. cerevisiae deletion strains, locus YOL006C, strain TOP1, stronger effect = lower value 0.632 | S. cerevisiae deletion strains, locus YOL012C, strain htz1 0.729 | S. cerevisiae deletion strains, locus YOR001W, strain rrp6, stronger effect = lower value 0.944 | S. cerevisiae deletion strains, locus YOR061W, strain CKA2, stronger effect = lower value 0.969 | S. cerevisiae deletion strains, locus YOR069W, strain VPS5, stronger effect = lower value 0.96 | S. cerevisiae deletion strains, locus YOR136W, strain idh2, stronger effect = lower value 1.03 | S. cerevisiae deletion strains, locus YOR184W, strain ser1, stronger effect = lower value 1.03 | S. cerevisiae deletion strains, locus YOR231W, strain MKK1, stronger effect = lower value 1.01 | S. cerevisiae deletion strains, locus YOR290C, strain snf2, stronger effect = lower value 0.98 | S. cerevisiae deletion strains, locus YOR316C, strain cot1, stronger effect = lower value 1.02 | S. cerevisiae deletion strains, locus YPL106C, strain sse1, stronger effect = lower value 0.962 | S. cerevisiae deletion strains, locus YPL240C, strain hsp82, stronger effect = lower value 1.01 | S. cerevisiae deletion strains, locus YPL256C, strain CLN2, stronger effect = lower value 0.994 | S. cerevisiae deletion strains, locus YPR119W, strain clb2, stronger effect = lower value 1.06 | S. cerevisiae deletion strains, locus YPR141C, strain kar3, stronger effect = lower value 1.02 | S. cerevisiae deletion strains, locus YPR163C, strain tif3, stronger effect = lower value 1.04 | S. cerevisiae deletion strains, locus YPR167C, strain met16, stronger effect = lower value 1.06 | S. cerevisiae deletion strains, strain wtn01, stronger effect = lower value 1.03 | S. cerevisiae strains, strain wild type, stronger effect = lower value 0.904
0.921 (active) and 0.992 (inactive): S. cerevisiae deletion strains, locus YNL322C, strain KRE1, stronger effect = lower value
